JMJD2A Tudor inh – blocks the human JMJD2A Tudor domain; O75164; AlphaScreen JMJD2A-Tudor / H3K4me3 peptide binding; Potency, µM (top dose mostly 114 µM), hits mostly inhibitors; 390,000 compounds, 4.4% hits; AID 504339; note: nearly all actives have a fitted effect of over 50% in size
BAZ2B block – BAZ2B (human) inhibition; AlphaScreen BAZ2B-H3K14Ac peptide displacement; Potency, µM (doses to about 114 µM), usual class: inhibitors; 360,000 compounds, 4.4% hits; Q9UIF8; AID 504333; note: nearly all actives have a fitted effect of over 60% in size
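Compounds, titrated to a top concentration of 110 uM, were incubated 30 min at room temperature with preformed BAZ2B/acetyl-K14 H3 peptide complex (50 nM each). Proximity signal was measured by AlphaScreen after 20 min with beads.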
HP1b chromo inh – blocks HP1-beta chromodomain binding to methylated histone tails; P83916; AlphaScreen HP1-beta / biotin-H3K9me3 peptide binding; Potency, µM (highest dose often 114 µM), actives largely listed as inhibitors; 390,000 compounds, 0.56% hits; note: nearly all actives have a fitted effect of over 70% in size
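Compound inhibition of the preformed complex between 50 nM HP1-beta and 50 nM biotinylated H3K9me3 peptide was read by AlphaScreen. Buffer was PBS pH 7.4 with 0.01% Tween-20. Incubations ran 30 min at room temperature, with 10 ug/mL donor/acceptor beads.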
G9a inh – G9a (human) methyltransferase inhibition. 350,000 compounds, 8.8% hits. AID 504332. G9a H3K9 monomethylation, AlphaScreen, 2 h. Potency, µM (titrated, usually from 102 µM), usual class: inhibitors. Q96KQ7; note: nearly all actives have a fitted effect of over 75% in size
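Chemiluminescent proximity detection of H3K9 monomethylation, read after 10 min bead incubation in the dark. Reaction: 20 nM G9a, 500 nM biotin-H3K9 peptide, 20 uM SAM cofactor, 2 h, room temperature, following 15 min enzyme-compound preincubation.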
Sfp PPTase inh – blocks B. subtilis Sfp PPTase activity. Q9F4F7. Biochemical Sfp PPTase activity, qHTS. Potency, µM, usual class: inhibitors. 310,000 compounds, 3.5% hits. AID 1490;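 note: the enzyme is Sfp with the accession as filed and its product quenches rhodamine fluorescence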
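Reaction rates are the 30-min fluorescence difference (ex 525, em 598 nm) in wells containing 15 nM Sfp, 5 uM rhodamine-CoA and 12.5 uM BHQ-2-YbbR at pH 7.6 with 10 mM MgCl2.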
L3MBTL1 inh – L3MBTL1 (human) inhibition; AlphaScreen L3MBTL1–H3K9me1 peptide binding; Potency, µM (highest dose often 57.1 µM), usual class: inhibitors; 230,000 compounds, 0.66% hits; AID 485360; Q9Y468; note: nearly all actives have a fitted effect of over 60% in size
Target sequence (Q9Y468 whole entry, looked up): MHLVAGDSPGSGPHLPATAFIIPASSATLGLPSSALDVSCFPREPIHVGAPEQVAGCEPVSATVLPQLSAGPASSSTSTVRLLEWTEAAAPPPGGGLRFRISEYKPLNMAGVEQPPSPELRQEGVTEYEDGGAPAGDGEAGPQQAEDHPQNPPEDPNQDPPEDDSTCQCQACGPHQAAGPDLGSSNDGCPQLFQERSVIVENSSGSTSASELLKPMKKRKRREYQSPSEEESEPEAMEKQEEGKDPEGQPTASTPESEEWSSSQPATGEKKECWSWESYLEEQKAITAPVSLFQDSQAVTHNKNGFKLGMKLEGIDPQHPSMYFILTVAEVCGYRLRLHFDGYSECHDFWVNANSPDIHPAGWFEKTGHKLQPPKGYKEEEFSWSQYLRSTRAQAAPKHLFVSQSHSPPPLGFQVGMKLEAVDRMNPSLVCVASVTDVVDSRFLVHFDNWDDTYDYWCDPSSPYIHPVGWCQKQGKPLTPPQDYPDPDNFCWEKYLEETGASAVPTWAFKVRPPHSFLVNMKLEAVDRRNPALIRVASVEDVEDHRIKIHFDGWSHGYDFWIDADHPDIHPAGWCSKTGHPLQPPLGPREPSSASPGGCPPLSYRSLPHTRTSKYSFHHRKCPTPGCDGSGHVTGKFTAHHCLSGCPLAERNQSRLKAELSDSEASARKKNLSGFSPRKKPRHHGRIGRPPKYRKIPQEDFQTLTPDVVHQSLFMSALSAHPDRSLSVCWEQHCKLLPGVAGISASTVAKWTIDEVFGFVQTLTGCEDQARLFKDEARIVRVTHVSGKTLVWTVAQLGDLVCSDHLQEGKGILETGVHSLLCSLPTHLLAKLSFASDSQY
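Displacement of a biotinylated histone H3(1-15) peptide monomethylated at Lys9 (75 nM) from L3MBTL1 (50 nM) was measured by AlphaScreen after a 30 min room-temperature compound incubation; cefsulodin titration served as intraplate control.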
Large screens that a line does not name were inactive; ! = not active in a repeat. Shown are actives, neighbours in structure and some others; about 12% of the full set was active somewhere. Calls come from the whole dose curve; as a rule, active = well fitted curve in the direction sought with a large enough effect; inconclusive = small, poorly fitted or top-dose-only effect, or another doubt; inactive = no such curve, though single readings can be large; an effect the other way counts as inactive or inconclusive.

C/C(CC(=O)Nc1ccc(Cl)cc1Cl)=N\NC(N)=S	none
C[N+]1(CCCOC(=O)C2(c3ccccc3)CCCC2)CCOCC1	G9a inh 7.94µM
COc1ccc(CN2CCN(c3ccccc3OC)CC2)c(OC)c1	JMJD2A Tudor inh 20µM, BAZ2B block inconclusive
CCN1CCN(C(=O)Cn2c(-c3cccs3)cc3cc(Cl)ccc32)CC1	none (no result: Sfp PPTase inh, L3MBTL1 inh)
Oc1ccc(C2=CSC3=NCCN23)cc1O	BAZ2B block inconclusive, Sfp PPTase inh 89.1µM (no result: L3MBTL1 inh)
COc1ccccc1/C=N/NC(=O)c1nnn(-c2nonc2N)c1-c1cccs1	none (no result: L3MBTL1 inh)
O=C(CN1C(=O)NC2(CCCC2)C1=O)NCCN1C(=O)S/C(=C\c2ccccc2F)C1=O	none (no result: Sfp PPTase inh)
Fc1ccc(-[n+]2nc(Nc3ccccc3)sc2-c2c3ccccc3cc3ccccc23)cc1	JMJD2A Tudor inh 15.8µM, BAZ2B block 5.01µM, HP1b chromo inh inconclusive, G9a inh 11.2µM, Sfp PPTase inh 44.7µM, L3MBTL1 inh inconclusive
Cc1ccc(Nc2nc(CSc3nnc(-c4cccnc4)n3-c3ccccc3C)cs2)cc1	JMJD2A Tudor inh inconclusive, BAZ2B block inconclusive, G9a inh inconclusive
CN(C)c1ccc2c(c1[N+](=O)[O-])Cc1ccccc1-2	JMJD2A Tudor inh 16µM, HP1b chromo inh inconclusive (no result: BAZ2B block, G9a inh, Sfp PPTase inh, L3MBTL1 inh)
COc1ccc(-c2nc3c(c4c2C[C@H](c2ccccc2)OC4)CN(C(=O)c2cc(I)ccc2F)CC3)c(C)c1	none (no result: JMJD2A Tudor inh, BAZ2B block, HP1b chromo inh, G9a inh, L3MBTL1 inh)
O=S(=O)(Nc1ccccc1)c1cccc2nsnc12	JMJD2A Tudor inh inconclusive, BAZ2B block 50µM, HP1b chromo inh inconclusive, G9a inh inconclusive
Oc1ccc(Br)cc1/C=N/n1c(COc2ccccc2)n[nH]c1=S	JMJD2A Tudor inh inconclusive, HP1b chromo inh inconclusive, G9a inh 28µM, Sfp PPTase inh inconclusive (no result: L3MBTL1 inh)
COc1ccc(CNC(=O)c2ccc3c(c2)NC(=O)C(CS(=O)(=O)Cc2ccccc2Cl)N3)cc1 (stereo unspecified)	G9a inh 11µM (no result: Sfp PPTase inh, L3MBTL1 inh)
COC(=O)c1ccc(-c2ccc(/C=N/N3C(=O)C4C5C=CC(C6CC56)C4C3=O)o2)cc1 (stereo unspecified)	JMJD2A Tudor inh inconclusive, BAZ2B block 56.2µM, G9a inh 7.94µM
COc1cccc(N2C(=O)N(Cc3ccc(C#N)cc3)c3ccccc3S2(=O)=O)c1	none (no result: Sfp PPTase inh, L3MBTL1 inh)
COc1ccc(C2C(C(=O)c3ccc(C)o3)=C(O)C(=O)N2Cc2ccco2)cc1OC (stereo unspecified)	BAZ2B block inconclusive, Sfp PPTase inh 45µM (no result: G9a inh, L3MBTL1 inh)
COc1ccc(NC(=S)Nc2ccccc2C(F)(F)F)cc1	none
N#Cc1cccc(-c2ccc3ncnc(NCc4ccccc4)c3c2)c1	none (no result: JMJD2A Tudor inh, BAZ2B block, HP1b chromo inh, L3MBTL1 inh)
COc1ccc(N2CC(C(=O)Nc3cccnc3)CC2=O)cc1 (stereo unspecified)	none (no result: L3MBTL1 inh)
CCCCn1c(O)c(/C=C/C=C/C=Nc2ccccc2)sc1=S	JMJD2A Tudor inh inconclusive, BAZ2B block 6.3µM, HP1b chromo inh 3.2µM, G9a inh 2.8µM
CCC1(c2ccc(OC)cc2)NC(=O)N(C)C1=O (stereo unspecified)	none (no result: JMJD2A Tudor inh, BAZ2B block, HP1b chromo inh, G9a inh, L3MBTL1 inh)
CCCOc1ccccc1-c1nc2n[nH]nc2c(=O)[nH]1	G9a inh 14µM! (no result: BAZ2B block, L3MBTL1 inh)
C=CCn1c(C)cc(-c2csc(NC(=O)C3=COCCO3)n2)c1C	G9a inh 44.7µM (no result: Sfp PPTase inh)
O=S(=O)(Nc1ccc2oc3c(c2c1)CCCC3)c1cc(Cl)ccc1Cl	G9a inh inconclusive (no result: Sfp PPTase inh, L3MBTL1 inh)
COc1ccc(CNC(=O)CCNS(=O)(=O)c2ccc(Br)s2)cc1	JMJD2A Tudor inh 79µM (no result: L3MBTL1 inh)
Cc1ccc(CC(=O)NNC(=O)c2ccncc2)cc1C	HP1b chromo inh inconclusive, G9a inh 4.5µM (no result: Sfp PPTase inh)
COC(=O)C1=C(C)N(Cc2ccccc2)C(=NCC(C)C)N[C@H]1c1ccc(Br)cc1	BAZ2B block inconclusive (no result: JMJD2A Tudor inh, HP1b chromo inh, L3MBTL1 inh)
Cc1cc(SCc2ccc(Cl)cc2)nc(=O)[nH]1	none (no result: L3MBTL1 inh)
c1ccc(CNc2cc(-c3cccnc3)ncn2)cc1	none (no result: JMJD2A Tudor inh, BAZ2B block, HP1b chromo inh, L3MBTL1 inh)
Cc1cccc(-c2nnn3c2nc(NCc2ccccc2)c2ccccc23)c1	none (no result: Sfp PPTase inh, L3MBTL1 inh)
O=C(NCc1n[nH]c(=O)c2ccccc12)C1CC(=O)N(c2ccccc2)C1 (stereo unspecified)	none (no result: Sfp PPTase inh)
C=C(C)C(=O)Nc1cccc(C2=NOC3(C2)C[C@H](C(N)=O)N(C(=O)COc2ccc(Cl)cc2)C3)c1 (stereo partly specified)	JMJD2A Tudor inh 10µM, BAZ2B block 6.3µM, HP1b chromo inh 10µM, G9a inh inconclusive (no result: L3MBTL1 inh)
S=c1[nH]nc(COc2ccccc2)n1/N=C/c1ccccc1Br	G9a inh 8.9µM (no result: L3MBTL1 inh)
